# Reference: PubChem BioAssay (Tox21)
# Records with an inconclusive call do not appear. Entries that show only a call come without a potency. A number with no mark means an inactive call. Calls of active or inactive are those of the source. Unless noted, calls follow the shape of the dose curve; as a rule, active = well fitted curve in the direction sought with a large enough effect in the repeat runs; inconclusive = weak or mixed curves; inactive = no such curve, though single readings can be large; an effect the other way counts as inactive or inconclusive.
# Assays:
# [1] = qHTS assay to identify small molecule agonists of the vitamin D receptor (VDR) signaling pathway - cell viability counter screen (AID 743224); also: series mostly up to about 63 µM; nearly all actives have a fitted effect of over 50% in size
# Summary of the method: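 Luminescence from CellTiter-Glo, read after 30 min at room temperature, reports viability of VDR-bla cells treated with compounds for 16 h at 37C in the wells used for the beta-lactamase FRET read.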
# [2] = qHTS assay to identify small molecule antagonists of the vitamin D receptor (VDR) signaling pathway - cell viability counter screen (AID 743225); also: nearly all actives have a fitted effect of over 50% in size
# Summary of the method: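 Parallel cytotoxicity test: VDR-UAS-bla HEK 293T, 3 nM (final) 1-alpha,25-dihydroxyvitamin D3 with test compound, 16 h, 37C. Endpoint is CellTiter-Glo luminescence in the same wells.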
# [3] = qHTS assay to identify small molecule agonists of the NFkB signaling pathway (AID 1159509; active = well fitted curve in the direction sought with a large enough effect in the signal ratio in the repeat runs, not every such curve was filed as active; the % refers to the signal ratio; also: series mostly up to about 61 µM)
# Summary of the method: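 NFkB-bla ME-180 cells with a beta-lactamase reporter under an NF-kB response element were plated overnight, treated with compounds in DMSO for 5 hr at 37 C, then loaded with FRET substrate for 1.5 hr at room temperature.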
# [4] = qHTS assay to identify small molecule agonists of the NFkB signaling pathway - cell viability counter screen (AID 1159515; calls by dose curve; also: series mostly up to about 61 µM; nearly all actives have a fitted effect of over 55% in size)
# Summary of the method: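 Luminescence from CellTiter-Glo (30 min, room temperature) gives viability, measured in the same wells as the beta-lactamase reporter read. Cells were NFkB-bla ME-180, 2,000 per well, treated 5 hr with compounds.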
# [5] = qHTS assay to identify small molecule agonists of the endoplasmic reticulum stress response signaling pathway (AID 1159516; active = well fitted activation curve with a large enough effect in the signal ratio in the repeat runs, not every such curve was filed as active; the % refers to the signal ratio; also: potency is read from the fitted curve at half-maximal effect)
# Summary of the method: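 Read-out is beta-lactamase cleavage of a FRET substrate (405 nm excitation; 460 and 530 nm emissions) in ESRE-bla HeLa cells after a 5 hr compound exposure at 37 C. Substrate incubation ran 2 hr at room temperature.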
# [6] = qHTS assay to identify small molecule antagonists of the retinoid-related orphan receptor gamma (ROR-gamma) signaling pathway - cell viability counter screen (AID 1159520); also: nearly all actives have a fitted effect of over 50% in size
# Summary of the method: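 Cytotoxicity was read from cellular ATP (CellTiter-Glo luminescence) after 16 hr at 37 C with 1 uM doxycycline induction. The inducer was added 2 hr after compound transfer to Tet-on ROR gamma CHO cells.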
# [7] = target: Nuclear receptor ROR-gamma (Homo sapiens) (UniProt P51449); test: qHTS assay to identify small molecule antagonists of the retinoid-related orphan receptor gamma (ROR-gamma) signaling pathway (AID 1159521;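 also: CHO cells with doxycycline inducible ROR-gamma driving an RORE luciferase reporter; top concentration of the series differs between compounds; nearly all actives have a fitted effect of over 50% in size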)
# Summary of the method: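 Decreased RORE-driven luciferase luminescence indicates antagonism. Tet-on RORγ CHO cells received compound, then 1 uM final doxycycline 2 h later; signal read after 16 h incubation.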
# [8] = qHTS assay to identify small molecule agonists of the AP-1 signaling pathway - cell viability counter screen (AID 1159525; calls by dose curve; also: nearly all actives have a fitted effect of over 55% in size)
# Summary of the method: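 Luminescent ATP readout (Cell Titer Glo, 30 min RT), normalised to DMSO and tetra n-octyl ammonium bromide controls. Cells were ME-180 AP-1-bla in 0.5% dialyzed FBS Opti-MEM, with a 5 h, 37 °C compound exposure.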
# [9] = qHTS assay to identify small molecule agonists of the AP-1 signaling pathway (AID 1159526; calls by dose curve)
# [10] = target: Retinoic acid receptor RXR-alpha (Homo sapiens) (UniProt P19793); test: qHTS assay to identify small molecule agonists of the RXR signaling pathway (AID 1159527; calls by dose curve; also: nearly all actives have a fitted effect of over 35% in size)
# Retinoic acid receptor RXR-alpha (Homo sapiens), sequence (P19793 whole entry, looked up): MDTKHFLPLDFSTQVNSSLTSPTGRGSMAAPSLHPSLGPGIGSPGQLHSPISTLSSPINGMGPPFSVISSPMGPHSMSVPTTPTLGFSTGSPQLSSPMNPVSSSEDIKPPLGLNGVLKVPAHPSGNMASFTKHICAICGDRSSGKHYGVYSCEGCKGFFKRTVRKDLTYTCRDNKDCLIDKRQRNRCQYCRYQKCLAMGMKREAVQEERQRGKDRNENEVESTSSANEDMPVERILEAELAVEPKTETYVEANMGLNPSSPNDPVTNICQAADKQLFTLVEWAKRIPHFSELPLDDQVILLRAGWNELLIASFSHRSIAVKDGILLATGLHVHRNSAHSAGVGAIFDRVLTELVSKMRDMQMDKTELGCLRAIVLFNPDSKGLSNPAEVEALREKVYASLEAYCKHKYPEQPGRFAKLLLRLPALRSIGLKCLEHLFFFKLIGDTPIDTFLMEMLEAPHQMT
# Summary of the method: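 16 hr incubation of compound-treated RXR-alpha-UAS-bla HEK 293T cells (2% charcoal-stripped FBS, 37 C) preceded a 2 hr room-temperature LiveBLAzer FRET substrate step and blue/green fluorescence measurement.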
# [11] = qHTS assay to identify small molecule agonists of the RXR signaling pathway - cell viability counter screen (AID 1159529)
# Summary of the method: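 In this parallel viability measure, GeneBLAzer RXR-alpha HEK 293T cells (2% charcoal-stripped FBS) were given a 5 hr preincubation, treated with compounds 16 hr at 37 C, and read by CellTiter-Glo luminescence.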
# [12] = qHTS assay to identify small molecule antagonists of the retinoid acid receptor (RAR) signaling pathway - cell viability counter screen (AID 1159551); also: nearly all actives have a fitted effect of over 35% in size
# Summary of the method: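 Luminescent ATP quantitation (CellTiter-Glo) gave cell viability in C3RL4 cells exposed to test chemicals for 6 h at 37 C alongside 1 uM final retinol.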
# [13] = qHTS assay to identify small molecule antagonists of the retinoic acid receptor (RAR) signaling pathway (AID 1159552; also: nearly all actives have a fitted effect of over 50% in size)
# Summary of the method: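 C3RL4 RARE-luc cells, overnight plating; retinol 1 uM final added right after compound; 6 hr 37 C; luciferase read at 30 min RT.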
# [14] = qHTS assay to identify small molecule agonists of the retinoic acid receptor (RAR) signaling pathway (AID 1159553)
# Summary of the method: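 Luminescence from a RARE-driven luciferase reporter in C3RL4 cells served as the read-out, measured after 30 min with detection reagent at room temperature. Compounds in DMSO were applied for 6 hr at 37 C following overnight seeding.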
# [15] = qHTS assay to identify small molecule antagonists of the estrogen related receptor (ERR) signaling pathway - cell viability counter screen (AID 1224818);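 also: series mostly up to about 46 µM; viability measured after 17.5 h of compound exposure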
# Summary of the method: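 Multiplexed counter screen to separate cytotoxic compounds from true ERR modulators. ERR cells received DMSO-dissolved compounds after a 6 h pre-incubation, were exposed 17.5 h at 37 C, then assayed with CellTiter-Fluor fluorescence.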
# [16] = qHTS assay to identify small molecule antagonists of the estrogen related receptor signaling pathway with the pleiotropic PPARgamma coactivator (PGC) cell viability counter screen (AID 1224822;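 also: series mostly up to about 46 µM; viability read after 17.5 h compound exposure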)
# Summary of the method: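 Cells: PGC/ERR, 2,000/well, 1536-well format. Pre-incubation 6 h, 37 C/5% CO2. Compound exposure 17.5 h, 37 C. Detection: CellTiter-Fluor, 30 min, fluorescence.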
SMILES,Potency [1],Potency [2],outcome [3],Potency [4],Potency [5],Potency [6],Potency [7],Potency [8],outcome [9],Potency [10],Potency [11],Potency [12],Potency [13],Potency [14],outcome [15],outcome [16]
CSCC[C@H](NC(=O)[C@H](Cc1c[nH]c2ccccc12)NC(=O)CCNC(=O)OC(C)(C)C)C(=O)N[C@@H](CC(=O)O)C(=O)N[C@@H](Cc1ccccc1)C(N)=O,inactive,inactive,inactive,inactive,inactive,inactive,inactive,inactive,inactive,inactive,inactive,inactive,inactive,inactive,–,–
CCCCCCCCCCCCCCCC(=O)OCC,inactive,inactive,inactive,inactive,inactive,inactive,inactive,inactive,inactive,inactive,inactive,inactive,–,inactive,–,–
C[C@H](CS)C(=O)N1CCC[C@H]1C(=O)O,–,–,inactive,inactive,inactive,inactive,inactive,inactive,inactive,inactive,inactive,inactive,–,–,inactive,inactive
CC[C@H]1OC(=O)[C@H](C)[C@@H](O[C@H]2C[C@@](C)(OC)[C@@H](O)[C@H](C)O2)[C@H](C)[C@@H](O[C@@H]2O[C@H](C)C[C@H](N(C)C)[C@H]2O)[C@](C)(O)C[C@@H](C)C(=O)[C@H](C)[C@@H](O)[C@]1(C)O,inactive,inactive,inactive,inactive,inactive,inactive,inactive,inactive,inactive,inactive,inactive,inactive,–,–,–,–
C=CC(=O)O,inactive,inactive,inactive,inactive,inactive,inactive,inactive,inactive,inactive,inactive,inactive,inactive,inactive,inactive,–,–
CC(=O)N[C@@H](Cc1ccc(O)cc1)C(=O)O,inactive,inactive,inactive,inactive,inactive,inactive,inactive,inactive,inactive,–,inactive,inactive,inactive,inactive,–,–
O=c1[nH][nH]c(=O)c2cc([N+](=O)[O-])ccc12,inactive,inactive,inactive,inactive,inactive,inactive,inactive,inactive,inactive,inactive,inactive,inactive,–,–,–,–
O=C(CCS)OCC(COC(=O)CCS)(COC(=O)CCS)COC(=O)CCS,inactive,inactive,inactive,inactive,8.71 µM (active),inactive,inactive,inactive,inactive,inactive,–,–,–,–,–,–
BrC(Br)C(Br)Br,inactive,inactive,inactive,inactive,inactive,inactive,inactive,inactive,inactive,inactive,inactive,inactive,inactive,inactive,–,–
O=S(=O)(Cl)c1c(Cl)cccc1Cl,inactive,inactive,inactive,inactive,inactive,inactive,inactive,inactive,inactive,inactive,inactive,inactive,inactive,inactive,–,–
O=C(Nc1ccc(C(=O)O)c(O)c1)c1ccccc1,inactive,inactive,inactive,inactive,inactive,inactive,inactive,inactive,inactive,inactive,inactive,inactive,–,–,–,–
CCN(CC)CC(=O)Nc1c(C)cccc1C(=O)OC,inactive,inactive,inactive,inactive,inactive,inactive,inactive,inactive,inactive,inactive,inactive,inactive,–,–,–,–
O=C(NC(Cc1cc(=O)[nH]c2ccccc12)C(=O)O)c1ccc(Cl)cc1 (stereo unspecified),inactive,inactive,inactive,inactive,inactive,inactive,inactive,inactive,inactive,inactive,inactive,inactive,inactive,–,–,–
O=C(O)CO,inactive,inactive,inactive,inactive,inactive,inactive,inactive,inactive,inactive,inactive,inactive,inactive,inactive,–,–,–
COC(OC)OC,inactive,inactive,inactive,inactive,inactive,inactive,inactive,inactive,inactive,inactive,inactive,inactive,–,inactive,–,–
O=C(c1ccccc1)c1ccc(O)cc1,inactive,inactive,inactive,inactive,inactive,inactive,inactive,inactive,inactive,inactive,–,inactive,inactive,–,–,–
CCOC(=O)Oc1ccc(CCNC(=O)[C@H](CCSC)NC(C)=O)cc1OC(=O)OCC,inactive,inactive,inactive,inactive,inactive,inactive,inactive,inactive,inactive,inactive,inactive,inactive,–,–,–,–
CC1CCCO1 (stereo unspecified),–,inactive,inactive,inactive,inactive,inactive,inactive,inactive,inactive,inactive,inactive,inactive,–,–,–,–
